The full data set covers some 7,900 targets. This sample favours those with a hit. About 0.6% of all pairs of compound and target were hits. Unmarked numbers belong to inactive results.

Sequence of UniProt O43665 (O43665 whole entry, looked up): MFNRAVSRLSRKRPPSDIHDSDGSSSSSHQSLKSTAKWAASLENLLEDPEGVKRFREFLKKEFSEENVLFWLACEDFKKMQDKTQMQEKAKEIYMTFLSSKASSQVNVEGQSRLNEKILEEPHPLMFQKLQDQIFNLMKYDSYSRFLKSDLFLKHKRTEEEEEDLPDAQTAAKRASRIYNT
Sequence of UniProt O15027 (O15027 whole entry, looked up): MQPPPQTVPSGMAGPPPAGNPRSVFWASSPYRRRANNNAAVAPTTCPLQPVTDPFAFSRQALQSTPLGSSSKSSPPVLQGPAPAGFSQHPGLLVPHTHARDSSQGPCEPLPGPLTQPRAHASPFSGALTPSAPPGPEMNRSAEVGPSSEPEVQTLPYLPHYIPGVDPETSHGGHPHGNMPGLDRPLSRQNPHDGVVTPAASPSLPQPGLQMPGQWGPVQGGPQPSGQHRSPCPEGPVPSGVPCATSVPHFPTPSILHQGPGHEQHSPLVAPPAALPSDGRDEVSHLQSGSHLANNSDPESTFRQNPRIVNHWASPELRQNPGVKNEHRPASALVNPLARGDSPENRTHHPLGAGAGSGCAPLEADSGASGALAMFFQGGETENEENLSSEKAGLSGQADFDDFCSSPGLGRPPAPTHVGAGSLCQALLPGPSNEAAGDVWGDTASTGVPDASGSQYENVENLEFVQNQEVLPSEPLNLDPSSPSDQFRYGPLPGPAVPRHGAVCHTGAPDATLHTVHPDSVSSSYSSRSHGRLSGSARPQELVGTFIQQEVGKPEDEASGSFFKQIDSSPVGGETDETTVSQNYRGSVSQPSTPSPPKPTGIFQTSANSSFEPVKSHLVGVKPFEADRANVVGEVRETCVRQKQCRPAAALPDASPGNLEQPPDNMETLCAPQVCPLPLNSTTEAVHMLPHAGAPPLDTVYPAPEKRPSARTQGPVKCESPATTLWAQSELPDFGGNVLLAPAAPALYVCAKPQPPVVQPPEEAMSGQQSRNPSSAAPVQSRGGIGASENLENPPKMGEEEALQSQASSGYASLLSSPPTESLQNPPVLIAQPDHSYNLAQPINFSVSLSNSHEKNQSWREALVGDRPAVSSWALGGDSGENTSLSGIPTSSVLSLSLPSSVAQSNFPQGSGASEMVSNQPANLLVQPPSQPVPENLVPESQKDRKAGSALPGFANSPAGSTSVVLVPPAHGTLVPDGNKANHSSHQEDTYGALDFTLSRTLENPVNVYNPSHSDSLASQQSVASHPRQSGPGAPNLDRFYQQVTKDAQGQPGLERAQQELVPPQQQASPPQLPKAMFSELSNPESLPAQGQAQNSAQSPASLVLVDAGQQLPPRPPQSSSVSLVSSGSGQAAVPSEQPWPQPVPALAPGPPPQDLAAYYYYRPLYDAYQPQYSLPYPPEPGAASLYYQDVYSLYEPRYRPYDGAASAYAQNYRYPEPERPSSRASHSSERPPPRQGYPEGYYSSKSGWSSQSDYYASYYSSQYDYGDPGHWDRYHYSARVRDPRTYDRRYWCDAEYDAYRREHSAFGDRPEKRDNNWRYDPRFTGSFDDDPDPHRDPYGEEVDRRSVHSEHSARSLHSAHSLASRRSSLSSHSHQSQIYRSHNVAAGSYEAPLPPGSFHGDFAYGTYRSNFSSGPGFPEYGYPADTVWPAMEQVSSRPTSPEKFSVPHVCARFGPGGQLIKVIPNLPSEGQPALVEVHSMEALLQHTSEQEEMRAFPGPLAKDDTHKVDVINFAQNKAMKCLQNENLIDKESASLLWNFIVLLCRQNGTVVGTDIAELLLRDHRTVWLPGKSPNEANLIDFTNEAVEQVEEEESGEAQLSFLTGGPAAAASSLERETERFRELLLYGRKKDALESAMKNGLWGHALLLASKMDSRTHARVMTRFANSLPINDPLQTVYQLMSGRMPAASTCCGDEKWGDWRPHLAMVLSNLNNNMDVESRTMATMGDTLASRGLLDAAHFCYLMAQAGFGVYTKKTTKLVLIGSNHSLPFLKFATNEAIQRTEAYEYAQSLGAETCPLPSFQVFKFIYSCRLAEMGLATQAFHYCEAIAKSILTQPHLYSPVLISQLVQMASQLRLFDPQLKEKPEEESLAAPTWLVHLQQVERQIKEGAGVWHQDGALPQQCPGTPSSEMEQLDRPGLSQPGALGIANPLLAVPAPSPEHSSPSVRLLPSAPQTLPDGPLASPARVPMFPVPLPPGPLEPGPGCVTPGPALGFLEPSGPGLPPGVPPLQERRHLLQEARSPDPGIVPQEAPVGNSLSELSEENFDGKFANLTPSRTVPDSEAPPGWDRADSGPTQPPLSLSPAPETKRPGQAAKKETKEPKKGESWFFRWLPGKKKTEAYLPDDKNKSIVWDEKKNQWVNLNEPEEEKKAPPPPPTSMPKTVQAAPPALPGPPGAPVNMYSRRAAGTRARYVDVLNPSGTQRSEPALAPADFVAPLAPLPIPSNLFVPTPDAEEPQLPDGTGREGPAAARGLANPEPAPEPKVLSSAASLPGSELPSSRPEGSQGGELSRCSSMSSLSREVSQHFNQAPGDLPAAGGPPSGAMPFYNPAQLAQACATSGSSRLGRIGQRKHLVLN
Sequence of UniProt Q8IZE3 (Q8IZE3 whole entry, looked up): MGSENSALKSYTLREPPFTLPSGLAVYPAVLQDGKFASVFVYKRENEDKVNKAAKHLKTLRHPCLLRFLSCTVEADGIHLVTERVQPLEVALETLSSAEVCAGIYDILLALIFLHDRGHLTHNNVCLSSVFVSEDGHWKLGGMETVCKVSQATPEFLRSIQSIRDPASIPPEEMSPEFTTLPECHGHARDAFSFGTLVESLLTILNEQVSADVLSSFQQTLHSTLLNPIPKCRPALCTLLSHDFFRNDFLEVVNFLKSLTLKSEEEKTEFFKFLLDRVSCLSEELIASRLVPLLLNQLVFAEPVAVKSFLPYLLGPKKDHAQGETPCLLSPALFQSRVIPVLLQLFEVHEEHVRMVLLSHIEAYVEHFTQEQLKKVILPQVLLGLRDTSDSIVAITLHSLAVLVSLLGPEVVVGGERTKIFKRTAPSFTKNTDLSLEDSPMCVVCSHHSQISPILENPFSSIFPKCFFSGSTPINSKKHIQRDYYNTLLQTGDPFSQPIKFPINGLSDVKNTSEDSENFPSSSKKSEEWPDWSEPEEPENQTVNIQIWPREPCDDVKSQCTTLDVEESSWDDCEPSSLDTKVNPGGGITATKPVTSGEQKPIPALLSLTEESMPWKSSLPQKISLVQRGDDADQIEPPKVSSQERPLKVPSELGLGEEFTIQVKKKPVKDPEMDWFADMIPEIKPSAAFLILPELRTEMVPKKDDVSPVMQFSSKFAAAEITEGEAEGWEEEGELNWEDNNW
Sequence of UniProt Q96T23 (Q96T23 whole entry, looked up): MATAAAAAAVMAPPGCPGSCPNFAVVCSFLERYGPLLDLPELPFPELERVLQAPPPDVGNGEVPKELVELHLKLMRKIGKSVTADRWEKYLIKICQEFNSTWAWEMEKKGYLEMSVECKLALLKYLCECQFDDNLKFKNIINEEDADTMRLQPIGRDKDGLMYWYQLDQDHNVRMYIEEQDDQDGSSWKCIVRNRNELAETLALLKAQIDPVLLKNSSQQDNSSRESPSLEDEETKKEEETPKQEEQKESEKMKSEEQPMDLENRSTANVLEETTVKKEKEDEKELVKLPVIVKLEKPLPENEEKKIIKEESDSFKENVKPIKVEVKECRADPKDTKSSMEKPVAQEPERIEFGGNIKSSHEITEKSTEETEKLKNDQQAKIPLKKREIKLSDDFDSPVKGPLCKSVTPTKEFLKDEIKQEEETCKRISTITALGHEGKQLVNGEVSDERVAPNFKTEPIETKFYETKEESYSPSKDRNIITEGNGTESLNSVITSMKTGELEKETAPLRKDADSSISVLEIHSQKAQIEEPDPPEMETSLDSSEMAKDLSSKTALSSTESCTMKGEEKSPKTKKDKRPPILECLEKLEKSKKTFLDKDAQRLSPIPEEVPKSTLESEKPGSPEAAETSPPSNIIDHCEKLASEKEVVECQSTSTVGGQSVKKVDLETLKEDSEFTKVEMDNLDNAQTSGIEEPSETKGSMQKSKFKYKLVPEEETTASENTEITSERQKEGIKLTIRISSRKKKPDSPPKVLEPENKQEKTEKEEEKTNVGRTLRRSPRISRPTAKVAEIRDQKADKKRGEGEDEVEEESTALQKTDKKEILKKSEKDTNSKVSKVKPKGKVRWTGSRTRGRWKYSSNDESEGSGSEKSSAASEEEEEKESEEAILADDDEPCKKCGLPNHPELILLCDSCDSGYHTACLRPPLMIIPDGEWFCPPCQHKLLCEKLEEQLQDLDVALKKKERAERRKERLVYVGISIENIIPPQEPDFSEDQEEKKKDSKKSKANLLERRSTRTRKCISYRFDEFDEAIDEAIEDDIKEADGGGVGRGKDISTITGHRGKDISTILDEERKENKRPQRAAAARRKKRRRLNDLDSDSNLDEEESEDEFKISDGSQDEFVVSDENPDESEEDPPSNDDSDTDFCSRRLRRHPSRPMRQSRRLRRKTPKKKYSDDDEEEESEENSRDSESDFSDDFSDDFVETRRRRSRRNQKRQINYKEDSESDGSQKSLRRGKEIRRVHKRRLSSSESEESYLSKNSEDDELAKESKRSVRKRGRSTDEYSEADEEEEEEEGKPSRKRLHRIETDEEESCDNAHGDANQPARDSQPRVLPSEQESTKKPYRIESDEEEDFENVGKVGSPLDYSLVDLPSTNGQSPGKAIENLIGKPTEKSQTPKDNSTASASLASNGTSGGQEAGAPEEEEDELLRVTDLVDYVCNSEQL
Sequence of UniProt Q99643 (Q99643 whole entry, looked up): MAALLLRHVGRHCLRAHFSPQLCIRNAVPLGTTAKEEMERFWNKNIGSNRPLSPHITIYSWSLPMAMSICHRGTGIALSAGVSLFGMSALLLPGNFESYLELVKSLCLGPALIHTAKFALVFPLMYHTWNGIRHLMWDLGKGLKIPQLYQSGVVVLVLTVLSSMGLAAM
Sequence of UniProt Q9BUV8 (Q9BUV8 whole entry, looked up): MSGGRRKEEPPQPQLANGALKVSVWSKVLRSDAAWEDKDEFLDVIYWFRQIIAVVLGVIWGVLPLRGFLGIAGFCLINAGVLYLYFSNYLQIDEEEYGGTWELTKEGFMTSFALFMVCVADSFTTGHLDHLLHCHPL

Compound in one experiment: C#Cc1cccc(Nc2ncnc3cc(OCCOC)c(OCCOC)cc23)c1 [erlotinib]
The experiment is described as follows: log2 fold change, soluble protein after heating vs DMSO (PISA); higher = thermal stabilisation; K562 cells, 10 uM, 30 min; active = over 0.2 and 3.5 SD of the protein, either way, in both replicates (recomputed). In outline: (§1)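 Aliquots of K562 cells (2×10^6 cells/mL) treated with 10 μM compound for 30 min were heated for 3 min over 48°C-58°C. After pooling and extraction in PBS with 0.5% NP-40 at 4°C, soluble protein from a 21,000xg, 90 min spin was quantified by TMTpro 16plex LC-MS/MS with channel sums equalised. Thermal stability is expressed against control samples, from duplicates, as a log2 fold change.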
Take RPS3 (UniProt P23396): the log2 fold change is -0.136.

As for SDHC (UniProt Q99643), the log2 fold change was -0.017.

For the target REL (UniProt Q04864), the log2 fold change was 0.076.

Consider SERINC1 (UniProt Q9NRX5), for which the log2 fold change is -0.034.

Take RPS9 (UniProt P46781): the log2 fold change was -0.099.

Turning to RPS27A (UniProt P62979), the log2 fold change is -0.246.

For RPS18 (UniProt P62269), the log2 fold change is -0.126.

RBM33 (UniProt Q96EV2): the log2 fold change was 0.017.

Turning to SEC23IP (UniProt Q9Y6Y8), the log2 fold change was 0.03.

In the case of RRAGB (UniProt Q5VZM2), the log2 fold change is -0.028.

Consider RPS16 (UniProt P62249), for which the log2 fold change was -0.166.

For the target RPS4X (UniProt P62701), the log2 fold change is -0.177.

RABGGTA (UniProt Q92696): the log2 fold change is 0.068.

As for RSL1D1 (UniProt O76021), the log2 fold change is -0.115.

On to ROR2 (UniProt Q01974), for which the log2 fold change was -0.045.

Turning to SEC16A isoform 5 (UniProt O15027), the log2 fold change is 0.126.

On to RETSAT (UniProt Q6NUM9), for which the log2 fold change was 0.044.

Take RAB5C isoform 2 (UniProt P51148): the log2 fold change is 0.

On to RSF1 (UniProt Q96T23), for which the log2 fold change was 0.034.

With SCAMP2 (UniProt H3BUB6), the log2 fold change is 0.182.

RSRC2 (UniProt Q7L4I2): the log2 fold change was 0.023.

For RAB5IF isoform 5 (UniProt Q9BUV8), the log2 fold change was 0.071.

In the case of RGS10 (UniProt O43665), the log2 fold change is -0.044.

As for ROCK1 (UniProt Q13464), the log2 fold change is 0.049.

Turning to SCYL3 isoform 2 (UniProt Q8IZE3), the log2 fold change is 0.046.

Turning to SCAF11 (UniProt Q99590), the log2 fold change was -0.074.

In the case of RCC1 isoform 2 (UniProt P18754), the log2 fold change is 0.158.

For RPS6KA2 isoform 2 (UniProt Q15349), the log2 fold change was 0.008.

As for RNASET2 (UniProt O00584), the log2 fold change is 0.027.

RBM48 isoform 2 (UniProt Q5RL73): the log2 fold change is -0.048.

With RPS3A (UniProt P61247), the log2 fold change was -0.178.

With RRP9 (UniProt O43818), the log2 fold change was 0.018.

For the target SASH1 (UniProt O94885), the log2 fold change is -0.013.

Regarding RIPK1 (UniProt Q13546), the log2 fold change is 0.013.

Compound in another experiment: C/C(=N\NC(=O)C1=CC(=CC=C1)S(=O)(=O)N2CCOCC2)/C3=C(C=CC(=C3)Cl)O
The description is as above. In outline: as §1
For RPS3 (UniProt P23396), the log2 fold change was -0.072.

Consider SDHC (UniProt Q99643), for which the log2 fold change was 0.033.

Regarding REL (UniProt Q04864), the log2 fold change is -0.013.

Turning to SERINC1 (UniProt Q9NRX5), the log2 fold change is -0.023.

Consider RPS9 (UniProt P46781), for which the log2 fold change was -0.05.

Turning to RPS27A (UniProt P62979), the log2 fold change is -0.143.

On to RPS18 (UniProt P62269), for which the log2 fold change was -0.088.

As for RBM33 (UniProt Q96EV2), the log2 fold change was 0.04.

For SEC23IP (UniProt Q9Y6Y8), the log2 fold change was 0.022.

RRAGB (UniProt Q5VZM2): the log2 fold change was 0.047.

RPS16 (UniProt P62249): the log2 fold change is -0.108.

On to RPS4X (UniProt P62701), for which the log2 fold change was -0.092.

Turning to RABGGTA (UniProt Q92696), the log2 fold change is 0.018.

On to RSL1D1 (UniProt O76021), for which the log2 fold change is -0.156.

Consider ROR2 (UniProt Q01974), for which the log2 fold change was 0.058.

SEC16A isoform 5 (UniProt O15027): the log2 fold change was -0.143.

As for RETSAT (UniProt Q6NUM9), the log2 fold change is -0.149.

Consider RAB5C isoform 2 (UniProt P51148), for which the log2 fold change was 0.042.

Consider RSF1 (UniProt Q96T23), for which the log2 fold change was 0.152.

Take SCAMP2 (UniProt H3BUB6): the log2 fold change is -0.331.

As to RSRC2 (UniProt Q7L4I2), the log2 fold change was -0.01.

In the case of RAB5IF isoform 5 (UniProt Q9BUV8), the log2 fold change is 0.093.

As to RGS10 (UniProt O43665), the log2 fold change is 0.048.

ROCK1 (UniProt Q13464): the log2 fold change was -0.025.

On to SCYL3 isoform 2 (UniProt Q8IZE3), for which the log2 fold change is 0.055.

For the target SCAF11 (UniProt Q99590), the log2 fold change was -0.09.

Regarding RCC1 isoform 2 (UniProt P18754), the log2 fold change is 0.195.

For RPS6KA2 isoform 2 (UniProt Q15349), the log2 fold change was 0.092.

RNASET2 (UniProt O00584): the log2 fold change is -0.007.

Consider RBM48 isoform 2 (UniProt Q5RL73), for which the log2 fold change is 0.017.

As for RPS3A (UniProt P61247), the log2 fold change was -0.041.

In the case of RRP9 (UniProt O43818), the log2 fold change is -0.04.

For the target SASH1 (UniProt O94885), the log2 fold change is 0.12.

RIPK1 (UniProt Q13546): the log2 fold change is -0.008.

Values taken from the supplement of paper PMC10849652.
